Bioassay records as filed in PubChem BioAssay.
Shh pathway inh = blocks Sonic Hedgehog signaling | AID 2313 | actives 2.1% (n = 22,000) | Shh-LIGHT2 Gli-luciferase reporter, 30 h | inhibition, % (test concentration not listed);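 active = mean inhibition across valid replicates above about 65%, limit read from the data; inconclusive = mean under the limit, yet half or more replicates past it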;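 also: pathway switched on by Shh-conditioned medium diluted 1 in 25 in low serum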
MITF inhib = blocks MITF activity; inhibition, % (test concentration not listed); TRPM1 promoter luciferase, luminescence, 24 h; actives 0.28% (n = 37,000); AID 2240; in the data active = inhibition above about 85%; inconclusive = no clear call, values can overlap the other calls; inactive = below about 68%;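 also: human melanocyte line stably carrying TRPM1 promoter luciferase reporter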
An asterisk follows results filed as active; ? = inconclusive; · = no result shown. Only a selection was taken, and hits are over-represented in it overall.

SMILES | Shh pathway inh | MITF inhib
C=C1CCC(O)/C(C)=C\CC(C(C)C)C(OC2OC(COC(C)=O)C(O)C(O)C2O)C1 (stereo not drawn) | -12 | -11
C[C@H]1CC[C@@H]2[C@@H](C(=O)c3c(O)c([C@]4(O)CC[C@@H](O)[C@H]5O[C@H]54)c[nH]c3=O)[C@@H](C)C=C[C@H]2C1 | 96* | 74
C[C@H](CO)N1C[C@H](C)[C@H](CN(C)Cc2ccc(Oc3ccccc3)cc2)Oc2ccc(NC(=O)NC3CCCCC3)cc2C1=O | · | 5
C[C@H]1CN([C@@H](C)CO)C(=O)Cc2cc(NC(=O)C3CCCCC3)ccc2O[C@H]1CN(C)CC1CCCCC1 | 27 | -11
COc1ccc(NC(=O)Nc2ccc3c(c2)CC(=O)N([C@@H](C)CO)C[C@@H](C)[C@@H](CN(C)S(=O)(=O)c2ccc(Cl)cc2)O3)cc1 | 1 | 16
Cc1cccc(N=Cc2c(O)n(-c3ccccc3)c(=O)c3ccccc23)c1 | -11 | -18
C[C@H]1CN([C@@H](C)CO)C(=O)c2cccc(NS(=O)(=O)c3ccc(Cl)cc3)c2O[C@H]1CN(C)C(=O)NC1CCCCC1 | 17 | 18
CCN(CC)C(=S)C(=O)Nc1cc(C(F)(F)F)cc(C(F)(F)F)c1 | 57 | 13
CC(C)NC(=O)Nc1ccc2c(c1)CC(=O)N([C@@H](C)CO)C[C@H](C)[C@H](CN(C)C(=O)Nc1ccc3c(c1)OCO3)O2 | 65* | -6
Cc1c(C2CCN(CCc3ccccc3)CC2)noc1-c1ccc(Cl)cc1 | 77* | -1
CC1(C)c2ccccc2N(CCC(N)=O)C12C=Cc1c(ccc3ccccc13)O2 (stereo not drawn) | 2 | 39
O=S1(=O)C=C2C(C1)SC(=S)N2C1CCS(=O)(=O)C1 (stereo not drawn) | -1 | -8
CC12CCC(c3c1nn(-c1ccccc1)c3C(F)(F)F)C2(C)C (stereo not drawn) | ? | 24
O=C(Nc1cccc([N+](=O)[O-])c1)Nc1nn(Cc2ccc(Cl)c(Cl)c2)cc1Cl | · | 6
O=C1N=C(c2cccc(O)c2)c2ccccc2Nc2ccccc21 | 86* | 10
CC1(C)N=C(NS(=O)(=O)c2cc(C(F)(F)F)cc(C(F)(F)F)c2)N(c2ccccc2)O1 | 101* | 49
CC1(C)CC[C@]2(C(=O)O)CC[C@]3(C)C(=CCC4[C@@]5(C)CC[C@H](O[C@@H]6O[C@H](CO)[C@@H](O)[C@H](O)[C@H]6O)C(C)(C)C5CC[C@]43C)[C@@H]2C1 (stereo partly drawn) | 89* | 45
C[C@@H]1O[C@@H](O[C@H]2[C@@H]3C=CO[C@@H](O[C@@H]4O[C@H](CO)[C@@H](O)[C@H](O)[C@H]4O)[C@@H]3[C@@]3(CO)O[C@@H]23)[C@H](OC(=O)/C=C/c2ccc(O)cc2)[C@H](O)[C@H]1O | 65* | ·
c1ccc(-c2ccc3c4ccccc4cc-3o2)cc1 | -3 | 18
CNS(=O)(=O)c1cc(-c2nnc(Nc3ccc(NC(C)=O)cc3)c3ccccc23)ccc1C | · | -6
COc1cc(/C=C/C(=O)N2CCC=CC2=O)cc(OC)c1OC | 84* | 62
O=C(O)CCC(=O)OCc1ccccc1 | -24 | 19
COc1ccc(NC(=O)Nc2cccc3c2O[C@@H](CN(C)S(=O)(=O)c2ccc(F)cc2)[C@H](C)CN([C@@H](C)CO)C3=O)cc1 | -14 | 3
O=C(COc1ccc(Br)cc1)Nc1cccc(-c2nnc(-c3ccccc3)o2)c1 | · | -45
Clc1ccccc1/C=C/C=Nc1ccc(N2CCOCC2)cc1 | 27 | -50
SMILES | Shh pathway inh | MITF inhib
Fc1ccc(C=Nc2ccc3ccccc3c2)cc1 | -32 | 7
Cc1ccc(S(=O)(=O)N(C)C[C@@H]2Oc3c(NC(=O)Nc4ccc(C(F)(F)F)cc4)cccc3C(=O)N([C@@H](C)CO)C[C@@H]2C)cc1 | 93* | -1
C=C1C(C2(C)C=CC(=O)C(C)(C)C2CC(=O)OC)CC[C@@]2(C)[C@H](c3ccoc3)OC(=O)C3OC132 (stereo partly drawn) | ? | 66
CC(Oc1ccccc1)C(=O)NCCN1CCOCC1 (stereo not drawn) | · | -2
COC(=O)CCC(=O)c1cc2cc(Br)ccc2o1 | -90 | -16
O=C1c2ccccc2C(=O)N1CCC12CC3CC(CC(C3)C1)C2 | · | 0
Cc1ccc(N=Cc2cc3ccccc3nc2Cl)cc1Cl | 89* | 16
c1cc(-c2nc3ccccc3s2)nc(-c2nc3ccccc3s2)c1 | -46 | -8
Cc1ccc(NC(=O)c2ccco2)c(NC(=O)COc2ccccc2Cl)c1 | · | -1
Nc1ncnc2c1ncn2C1OC(CO)[C@H](O)[C@@H]1S (stereo partly drawn) | -8 | -1
C[C@H]1CN([C@@H](C)CO)C(=O)c2cccc(NC(=O)Nc3ccc(C(F)(F)F)cc3)c2O[C@H]1CN(C)S(=O)(=O)c1ccc(Cl)cc1 | 105* | -3
CC1CC(=O)C2=C(C1)C(Cl)C(O)C1(O)C2C(=O)c2cccc(O)c2C1O (stereo not drawn) | 10 | 34
Cn1c(-c2ccc(Cl)cc2)cs/c1=N\C(=S)NCCc1ccccc1 | 91* | 4
COc1ccc(NC(=O)Nc2cccc3c2O[C@@H](CN(C)S(=O)(=O)c2ccc(Cl)cc2)[C@@H](C)CN([C@@H](C)CO)C3=O)cc1 | 101* | -8
O=C(CC1c2ccccc2Oc2ccccc21)Nc1ccc(Cc2ccncc2)cc1 | · | 60
O[C@H]1[C@H]2c3cc4c(cc3CN3CCC(=C[C@@H]1O)[C@H]23)OCO4 | 83* | 62
Cc1noc(C)c1S(=O)(=O)Nc1cccc2c1O[C@@H](CN(C)S(=O)(=O)c1ccc(Cl)cc1)[C@@H](C)CN([C@@H](C)CO)C2=O | 106* | 4
